This is a sample that favours compounds with a hit; in the whole collection about 1.4% have one here.
PV pol inh: poliovirus RNA polymerase inhibition; % elongation, % (compound at 16.7 µg/mL); poliovirus polymerase elongation, fluorescence polarization; hits give low values; actives 0.66% (n = 150,000); in the data active = % elongation below about 90%
Target sequence (P03300 1749-2209 limits assumed): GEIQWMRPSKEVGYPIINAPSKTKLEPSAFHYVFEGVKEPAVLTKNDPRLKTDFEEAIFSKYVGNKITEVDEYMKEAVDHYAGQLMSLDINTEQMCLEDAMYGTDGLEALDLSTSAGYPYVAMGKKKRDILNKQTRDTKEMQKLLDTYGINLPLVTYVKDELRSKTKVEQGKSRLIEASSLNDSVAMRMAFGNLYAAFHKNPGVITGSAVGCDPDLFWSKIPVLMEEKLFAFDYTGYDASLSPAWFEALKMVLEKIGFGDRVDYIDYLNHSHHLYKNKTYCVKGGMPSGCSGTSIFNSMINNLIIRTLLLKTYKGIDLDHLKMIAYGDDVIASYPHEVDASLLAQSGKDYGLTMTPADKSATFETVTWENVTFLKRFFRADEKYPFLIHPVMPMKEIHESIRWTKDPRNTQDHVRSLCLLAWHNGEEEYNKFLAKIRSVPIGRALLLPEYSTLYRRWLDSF
AID504770: growth inhibitors of E. coli YBA685 in a screen for V. cholerae RctB (chromosome II replication) inhibitors; actives 0.27% (n = 130,000); z-score (concentration not given with the values); E. coli YBA685 rctB-dependent plasmid, OD600 growth, 3 h; hits give low values; in the data active = z-score below about -2, passing the limit was not always enough
MbtI inh: MbtI salicylate synthase inhibition | P9WFX0 | purified MbtI enzyme, fluorescence intensity read-out | inhibition, % (no concentration beside the values) | actives 0.89% (n = 100,000) | AID 493033; in the data active = inhibition mostly above about 56%, no sharp cut-off; inactive = mostly below about 77%
MenB inh: inhibitors of Mycobacterium tuberculosis MenB enzyme. actives 0.43% (n = 100,000). MenB enzyme assay, absorbance read-out. inhibition, % (no concentration beside the values); in the data active = inhibition above about 21%, passing the limit was not always enough
Numbers stand for hits; ! = repeats disagree.

For Cc1nc(-c2cccnc2)[nH]c(=O)c1CC1CC1 the results were AID504770 -3.
Oc1ccccc1C(=S)N1CCN(C(=S)c2ccccc2O)CC1 was read as PV pol inh inactive, AID504770 inactive, MbtI inh 93.7 and MenB inh inactive.
For Nc1n[nH]c(C2CCCCC2)n1 the results were PV pol inh inactive, AID504770 inactive, MbtI inh inactive and MenB inh inactive.
For COC(=O)CSc1ncc(C#N)c(N)n1 the results were PV pol inh inactive, AID504770 inactive, MbtI inh inactive and MenB inh inactive.
For COc1ccc(Cl)cc1CN1CCCCC1 the results were PV pol inh inactive, AID504770 inactive and MenB inh inactive.
`CN1CCc2nc3ccccc3c(C(=O)OCC(=O)NCc3ccccc3)c2C1` gave PV pol inh inactive, AID504770 inactive, MbtI inh inactive and MenB inh inactive.
Screening Cc1oc2cc(O)ccc2c(=O)c1-c1ccccn1 returned PV pol inh inactive, AID504770 inactive and MbtI inh inactive.
Screening O=C(CC(Sc1ccc(Br)cc1)C(=O)O)c1ccc(Cl)cc1 (stereo not drawn) returned PV pol inh 85.0, AID504770 inactive and MenB inh inactive.
`CSc1nc2n(n1)C(C(C)C)C(C(=O)Nc1ccccc1)=C(C)N2` (stereo not drawn) gave PV pol inh inactive, AID504770 inactive, MbtI inh inactive and MenB inh inactive.
Nc1c2ccccc2nc2ccccc12 (tested in a mixture with another compound) was read as PV pol inh inactive, AID504770 inactive, MbtI inh inactive and MenB inh inactive.
O=C(COC(=O)c1ccc2c(c1)NC(=O)CS2)NCc1cccs1 was read as PV pol inh 11, AID504770 inactive, MbtI inh inactive and MenB inh inactive.
For CC1CN=C(c2ccccc2N)N1 (stereo not drawn) the results were AID504770 inactive.
`COC(=O)c1ccc(COC(=O)C(C)N=C2NS(=O)(=O)c3ccccc32)o1` (stereo not drawn) gave PV pol inh inactive, AID504770 inactive, MbtI inh inactive and MenB inh inactive.
COc1ccc(Cc2nn3c(Cn4cnc5ccccc54)nnc3s2)cc1 was read as PV pol inh inactive, AID504770 inactive, MbtI inh 99.0 and MenB inh inactive.
Screening COc1cc(NCCCC(C)N)c2ncccc2c1 (stereo not drawn) returned PV pol inh 35, AID504770 inactive, MbtI inh inactive and MenB inh inactive.
`Cc1ccc(S(=O)(=O)N2CC(=O)CCc3ccccc32)cc1` gave PV pol inh inactive, AID504770 inactive and MenB inh inactive.
`CCC(c1nnc(SCC(=O)NCCc2ccc(Cl)cc2Cl)o1)N(C)C` (stereo not drawn) gave PV pol inh inactive, AID504770 inactive, MbtI inh 79 and MenB inh inactive.
Screening CCOc1ccc(-c2c(=O)n(O)c3ccccc3[n+]2[O-])cc1 returned PV pol inh inactive, AID504770 inactive, MbtI inh 87 and MenB inh inactive.
CCCCNS(=O)(=O)c1ccc2[nH]c(=S)[nH]c2c1 was read as PV pol inh 88, AID504770 inactive, MbtI inh inactive and MenB inh inactive.
Cc1ccc(S(=O)(=O)N(O)c2ccc(Cl)cc2)cc1 was read as PV pol inh inactive, AID504770 inactive and MbtI inh 82.5.
For CC1C(O)=C(c2ccc(F)cc2)C(=N)N1c1ccccc1 (stereo not drawn) the results were PV pol inh inactive, AID504770 inactive, MbtI inh inactive and MenB inh inactive.
For COc1ccc2c(c1)CCc1sc(NC(=O)c3cccc(Br)c3)nc1-2 the results were PV pol inh inactive.
`O=C1CSC(N2CCOCC2)=N1` gave PV pol inh inactive, AID504770 inactive, MbtI inh inactive and MenB inh inactive.
N#CC1=C2SCN(C3CCCCC3)CN2C(=O)CC1c1ccc(F)cc1 (stereo not drawn) was read as PV pol inh 84.0.
For N#Cc1ccc(-c2ccncc2)nc1SCC(N)=O the results were PV pol inh inactive, AID504770 inactive and MenB inh inactive.
Screening O=C1NC(=S)N(c2ccccc2)C(=O)/C1=C/C=C/c1ccco1 returned PV pol inh inactive, AID504770 inactive, MbtI inh inactive and MenB inh inactive.
For O=C1NC2(CCCCC2)C(=O)N1CN1CCCC1c1ccc2c(c1)OCCCO2 (stereo not drawn) the results were PV pol inh inactive, AID504770 inactive, MbtI inh inactive and MenB inh inactive.
For Cc1ccc(C)n1-c1ccsc1C(=O)O the results were PV pol inh 48, AID504770 inactive, MbtI inh inactive and MenB inh inactive.
CC1CC(OCC(O)CN)CC(C)(C)C1 (stereo not drawn) was read as PV pol inh inactive, AID504770 -2.15, MbtI inh inactive and MenB inh inactive.
Screening O=C1c2ccccc2C(=O)C1(O)N1CCOCC1 returned PV pol inh 34.0, AID504770 inactive, MbtI inh inactive and MenB inh inactive.
Screening OCCNc1nc2ccccc2n1Cc1ccccc1 returned PV pol inh inactive, AID504770 inactive and MbtI inh inactive.
O=c1nc2c3ccccc3ncn2[nH]1 was read as PV pol inh inactive, AID504770 inactive, MbtI inh inactive and MenB inh inactive.
For COc1ccc(CNCCN2CCOCC2)cc1 the results were PV pol inh inactive, AID504770 inactive, MbtI inh inactive and MenB inh 28.
CNC(=O)COC(=O)c1c2c(nc3ccccc13)CCCC2 was read as PV pol inh inactive, AID504770 inactive, MbtI inh inactive and MenB inh inactive.
`COCCNC(=S)N1CCCN(c2nc3cc(C)ccc3cc2C#N)CC1` gave PV pol inh inactive, AID504770 inactive, MbtI inh inactive and MenB inh 21.
For CCN(CC)P1(=S)c2c(C)nn(CCC#N)c2N=C(c2ccc(F)cc2)N1C (stereo not drawn) the results were PV pol inh inactive, AID504770 inactive, MbtI inh inactive and MenB inh inactive.
Screening O=C1CC(Sc2ccccc2)C(=O)N1c1ccccc1 (stereo not drawn) returned PV pol inh inactive, AID504770 inactive, MbtI inh 64 and MenB inh inactive.
CCO/C=C1/C(=O)N(c2ccc(Cl)cn2)C(=O)c2ccccc21 was read as PV pol inh 85, AID504770 inactive, MbtI inh inactive and MenB inh inactive.
Screening CCOC(=O)c1c(-c2ccc(C)cc2)csc1NC(=O)c1cc(=O)c2cc(C)ccc2o1 returned PV pol inh 61.
CN=C1SC(CC(=O)Nc2ccccc2)C(=O)N1C (stereo not drawn) was read as AID504770 inactive, MbtI inh inactive and MenB inh inactive.
For c1ccc(-c2ccc(-c3ccccn3)nc2)nc1 the results were AID504770 -2.35.
Screening COc1ccc2c(c1)nc(SCC(=O)C(C)(C)C)n2C returned PV pol inh inactive, AID504770 inactive, MbtI inh 53 and MenB inh inactive.
For CC1CCCCC1NC(=O)COC(=O)c1ccc(Cl)c(S(N)(=O)=O)c1 (stereo not drawn) the results were PV pol inh inactive, AID504770 -3, MbtI inh inactive and MenB inh inactive.
Screening O=c1c(=Nc2ccc(O)cc2)c(=O)c2ccccc12 returned PV pol inh 49, AID504770 inactive and MbtI inh inactive.
CCN(CC)C(=O)COc1ccc2ccc(=O)oc2c1 was read as PV pol inh inactive, AID504770 inactive, MbtI inh inactive and MenB inh inactive.

Assay outcomes (PubChem BioAssay)
